The values that follow come from PubChem BioAssay (Tox21).

The structures appear in SMILES notation. Where “and” joins values, the source holds several entries; their conditions need not be identical. Equal entries are not always repeated. A number with no mark means an inactive call. Records with an inconclusive call do not appear. Calls of active or inactive are those of the source. Unless noted, calls come from the whole dose curve.

Assay [1] can be described thus: Nuclear factor erythroid 2-related factor 2/antioxidant responsive element (Nrf2/ARE) small molecule agonists: qHTS cell viability counter screen in human keratinocytes (AID 1919968; active = well fitted curve in the direction sought with a large enough effect in the repeat runs; an effect the other way counts as inactive or inconclusive; note: nearly all actives have a fitted effect of over 55% in size; note: potency is the fitted concentration of half-maximal effect). The essentials: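 CellTiter-Fluor fluorescence, read 1 h after reagent, gave viability in the same wells as the ARE-luciferase assay. KeratinoSens cells (1,500/well) had 23 h compound exposure at 37 C/5% CO2 following 5 h plating.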

The nature of assay [2]: Nuclear factor erythroid 2-related factor 2/antioxidant responsive element (Nrf2/ARE) small molecule agonists: luciferase reporter gene qHTS assay in human keratinocytes (AID 1919969; note: nearly all actives have a fitted effect of over 35% in size; note: potency is the fitted concentration of half-maximal effect). (In general: A reporter such as luciferase makes a cellular process visible.)
The target in assay [3] is Gonadotropin-releasing hormone receptor (Homo sapiens) (UniProt P30968). Put plainly: Human gonadotropin-releasing hormone receptor (GnRHR) small molecule agonists, calcium flux assay in GnRHR-HEK293 cells (AID 1920063). Note: nearly all actives have a fitted effect of over 35% in size. In a few lines:
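Agonist mode: compounds at 15 concentrations, in triplicate, went onto calcium dye-loaded GnRHR-HEK293 cells. Intracellular calcium was then followed as 480/540 nm fluorescence at 1 s intervals over 3 min.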
Background: Calcium flux is commonly read through the fluorescence of an indicator in the cells.

In assay [4] the target is KiSS-1 receptor (Homo sapiens) (UniProt Q969F8). Nature of the assay: Human kisspeptin (KISS1R) small molecule agonists, calcium flux assay in KISS1R-HEK293 cells (AID 1920064; active = well fitted curve in the direction sought with a large enough effect in the repeat runs; an effect the other way counts as inactive or inconclusive). In a few lines: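 Agonist mode: intracellular calcium rise tracked at 1 s intervals over 3 min (480/540 nm) immediately after compound addition to dye-loaded KISS1R-HEK293 stable cells. Each compound tested at 15 concentrations in triplicate.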
Chain of KiSS-1 receptor (Homo sapiens) (Q969F8 whole entry, looked up): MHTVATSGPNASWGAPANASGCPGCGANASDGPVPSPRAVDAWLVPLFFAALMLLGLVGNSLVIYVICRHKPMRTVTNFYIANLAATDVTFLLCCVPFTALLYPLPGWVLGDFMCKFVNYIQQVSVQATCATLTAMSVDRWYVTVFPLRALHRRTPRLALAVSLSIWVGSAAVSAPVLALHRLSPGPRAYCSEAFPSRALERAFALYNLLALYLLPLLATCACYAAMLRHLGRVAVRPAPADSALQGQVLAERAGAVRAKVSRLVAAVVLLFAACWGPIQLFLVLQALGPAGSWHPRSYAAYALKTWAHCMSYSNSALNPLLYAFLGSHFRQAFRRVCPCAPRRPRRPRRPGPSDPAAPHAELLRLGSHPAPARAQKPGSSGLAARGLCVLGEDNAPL

Assay [5] is described as follows: G protein-coupled receptor (GPCR) small molecule agonists, calcium flux assay: HEK293 wild type cell line counter screen (AID 1920065). In a few lines: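 Calcium flux counter screen: compound added in agonist mode at 15 concentrations in triplicate to dye-loaded parental HEK293 cells. Fluorescence (480/540) read kinetically for 3 min; ATP served as positive control.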

A short description of assay [6]: p53 small molecule agonists, cell-based qHTS assay with human liver microsomes: qHTS cell viability counter screen (AID 1963579). Note: nearly all actives have a fitted effect of over 45% in size. Note: potency is the fitted concentration of half-maximal effect. The essentials:
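HLM-supplemented (0.5 mg/mL final) and NADPH-supplemented (0.5 mg/mL final) p53RE-bla cultures, 4,000 cells per well, were dosed with compounds in DMSO for 16 h at 37 C; luminescent ATP detection (CellTiter-Glo, 30 min, room temperature) quantified surviving cells.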
For orientation: Quantitative high-throughput screening tests each substance at several concentrations.

A short description of assay [7]: p53 small molecule agonists, cell-based qHTS assay with rat liver microsomes: qHTS cell viability counter screen (AID 1963580). Note: nearly all actives have a fitted effect of over 45% in size. In a few lines:
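Luminescent ATP readout (CellTiter-Glo, 30 min at room temperature) reports viability of p53RE-bla HCT-116 cells after 16 h at 37 C with test compounds under metabolic activation by rat liver microsomes and NADPH at 0.5 mg/mL final each.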

Assay [8] can be described thus: p53 small molecule agonists, cell-based qHTS assay: qHTS cell viability counter screen (AID 1963581). Note: nearly all actives have a fitted effect of over 45% in size. Note: potency is the fitted concentration of half-maximal effect. The essentials:
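Counter screen read by CellTiter-Glo luminescence (ATP content, 30 min at room temperature), run in the same wells as the beta-lactamase reporter read. HCT-116 p53RE-bla cells saw compounds for 16 h at 37 C.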

Assay [9] concerns the target 5-hydroxytryptamine receptor 2A (Homo sapiens) (UniProt P28223). Nature of the assay: 5-hydroxytryptamine receptor 2A (HTR2A) small molecule antagonists, cell-based qHTS assay (AID 1963586). Note: nearly all actives have a fitted effect of over 45% in size. The essentials: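 CHO cells stably expressing human HTR2A were plated for 18 h at 37 C, then loaded with calcium dye for 1 h. Compounds were preincubated 5 min at room temperature before DOI (4 nM solution) was added. Kinetic fluorescence was read for 3 min.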

Assay [10] has the same target. Nature of the assay: 5-hydroxytryptamine receptor 2A (HTR2A) small molecule agonists, cell-based qHTS assay (AID 1963587). Note: nearly all actives have a fitted effect of over 30% in size. The essentials: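 HTR2A-CHO cells, plated 18 h at 37 C/5% CO2, dye-loaded 1 h at 37 C; compounds in DMSO added by pin tool (agonist mode). Intracellular calcium flux read as kinetic fluorescence on FDSS over 2 min at 1 s intervals.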
The target in assay [11] is Muscarinic acetylcholine receptor M1 (Homo sapiens) (UniProt P11229). Put plainly: Cholinergic receptor muscarinic 1 (CHRM1) small molecule antagonists, cell-based qHTS assay (AID 1963588). Note: nearly all actives have a fitted effect of over 40% in size. In a few lines: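 Compounds were tested at 15 concentrations in three independent runs. Dye-loaded CHRM1-CHO cells were exposed 5 min at room temperature before stimulation by acetylcholine added at 50nM. Intracellular calcium was read kinetically on FDSS for 3 min.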
Chain of Muscarinic acetylcholine receptor M1 (Homo sapiens) (P11229 whole entry, looked up): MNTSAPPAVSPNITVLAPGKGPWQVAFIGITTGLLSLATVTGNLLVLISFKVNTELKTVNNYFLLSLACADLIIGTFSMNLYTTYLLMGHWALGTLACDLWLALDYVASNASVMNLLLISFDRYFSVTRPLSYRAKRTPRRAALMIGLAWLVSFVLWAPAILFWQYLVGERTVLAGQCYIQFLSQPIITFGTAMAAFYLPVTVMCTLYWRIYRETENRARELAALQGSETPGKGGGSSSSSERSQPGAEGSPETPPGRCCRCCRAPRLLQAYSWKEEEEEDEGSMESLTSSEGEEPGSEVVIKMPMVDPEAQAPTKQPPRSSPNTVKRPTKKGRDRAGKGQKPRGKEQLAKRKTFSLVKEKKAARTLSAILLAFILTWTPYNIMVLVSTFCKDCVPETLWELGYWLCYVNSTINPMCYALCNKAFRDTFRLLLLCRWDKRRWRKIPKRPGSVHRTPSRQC

Assay [12] has the same target. Nature of the assay: Cholinergic receptor muscarinic 1 (CHRM1) small molecule agonists, cell-based qHTS assay (AID 1963589). Note: nearly all actives have a fitted effect of over 35% in size. The essentials:
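Agonist-mode calcium-flux screen: compounds at 15 concentrations, three independent runs, were pin-transferred onto dye-loaded human CHRM1-CHO cells. Fluorescence was then recorded kinetically every second over minutes.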

A short description of assay [13]: cAMP Responsive Elements (CRE) small molecule agonists, cell-based qHTS assay (AID 1963590). The essentials: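 Agonist mode: compound added to CRE-bla HEK 293T cells (2,000/well, 18 h after plating) for 3 h at 37 C/5% CO2. Reporter activity detected via FRET beta-lactamase substrate, 2 h room-temperature loading.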
A short description of assay [14]: cAMP Responsive Elements (CRE) small molecule antagonists, cell-based qHTS assay (AID 1963591; active = well fitted inhibition curve with a large enough effect in the signal ratio in the repeat runs, not every such curve was filed as active; the % refers to the signal ratio). In a few lines: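 Antagonist mode: compounds are added alongside the adenylyl cyclase activator NKH477 (0.25 uM final) to CRE-bla HEK293T cells for 3 h. LiveBLAzer FRET substrate, 2 h at room temperature, reports bla expression.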
For assay [15], the target named is Beta-2 adrenergic receptor (Homo sapiens) (UniProt P07550). Put plainly: Adrenergic beta2 receptor (ADRB2) small molecule antagonists, cell-based qHTS assay (AID 1963592). Note: series mostly up to about 92 µM; nearly all actives have a fitted effect of over 50% in size. The essentials:
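Assay format: CHO-ADRB2 cells, 18-20hr seeding at 37C/5% CO2, then compound plus 1nM isoproterenol agonist mix for 0.5hr RT. Homogeneous time-resolved fluorescence cAMP detection after 1hr, expressed as 665/615 nm ratio.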

For assay [16], the target named is D(2) dopamine receptor (Homo sapiens) (UniProt P14416). Nature of the assay: Dopamine D2 receptor (DRD2) small molecule agonists, cell-based qHTS assay (AID 1963594). Note: nearly all actives have a fitted effect of over 35% in size. In a few lines: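 HEK293 cells stably expressing DRD2 were cultured 24 h at 37 C, then given Ro20-1724 (0.1 mM final) and compounds for 10 min at room temperature. NKH477 (200nM) was then added for 30 min. cAMP was read by HTRF.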
Chain of D(2) dopamine receptor (Homo sapiens) (P14416 whole entry, looked up): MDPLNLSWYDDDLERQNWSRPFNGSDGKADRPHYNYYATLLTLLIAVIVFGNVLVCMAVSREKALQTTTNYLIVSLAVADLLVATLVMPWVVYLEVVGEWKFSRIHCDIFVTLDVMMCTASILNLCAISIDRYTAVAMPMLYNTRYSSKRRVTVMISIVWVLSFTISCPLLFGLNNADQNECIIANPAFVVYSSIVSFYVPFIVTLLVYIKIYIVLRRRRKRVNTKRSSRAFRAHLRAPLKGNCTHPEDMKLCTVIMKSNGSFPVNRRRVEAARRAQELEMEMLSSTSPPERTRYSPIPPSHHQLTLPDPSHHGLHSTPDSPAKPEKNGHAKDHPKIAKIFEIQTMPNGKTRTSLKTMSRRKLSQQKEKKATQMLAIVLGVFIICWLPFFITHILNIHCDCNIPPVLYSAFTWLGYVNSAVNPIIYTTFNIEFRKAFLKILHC

Assay [17] has the same target. Nature of the assay: Dopamine D2 receptor (DRD2) small molecule antagonists, cell-based qHTS assay (AID 1963595; active = well fitted inhibition curve with a large enough effect in the signal ratio in the repeat runs, with a control signal flat; the % refers to the signal ratio). In a few lines: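 Readout: HTRF cAMP, cAMP-d2 competing with cellular cAMP for anti-cAMP cryptate, read after 1 h. Cells: DRD2-HEK293. Conditions: 0.1 mM Ro20-1724, 12 nM quinpirole, 200 nM NKH477, 30 min RT.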
The target in assay [18] is Beta-2 adrenergic receptor (Homo sapiens) (UniProt P07550). Put plainly: Adrenergic beta2 receptor (ADRB2) small molecule agonists, cell-based qHTS assay (AID 1963593).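 For activation: CHO cells stably overexpressing human ADRB2.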 Note: potency is the fitted concentration of half-maximal effect. The essentials: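 CHO cells stably over-expressing ADRB2 were plated overnight at 37C, then dosed with compounds plus a stimulation mix containing 100uM IBMX and 25uM Ro-20-1724 for 0.5hr at room temperature. cAMP was measured by HTRF competition, 1hr.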
Chain of Beta-2 adrenergic receptor (Homo sapiens) (P07550 whole entry, looked up): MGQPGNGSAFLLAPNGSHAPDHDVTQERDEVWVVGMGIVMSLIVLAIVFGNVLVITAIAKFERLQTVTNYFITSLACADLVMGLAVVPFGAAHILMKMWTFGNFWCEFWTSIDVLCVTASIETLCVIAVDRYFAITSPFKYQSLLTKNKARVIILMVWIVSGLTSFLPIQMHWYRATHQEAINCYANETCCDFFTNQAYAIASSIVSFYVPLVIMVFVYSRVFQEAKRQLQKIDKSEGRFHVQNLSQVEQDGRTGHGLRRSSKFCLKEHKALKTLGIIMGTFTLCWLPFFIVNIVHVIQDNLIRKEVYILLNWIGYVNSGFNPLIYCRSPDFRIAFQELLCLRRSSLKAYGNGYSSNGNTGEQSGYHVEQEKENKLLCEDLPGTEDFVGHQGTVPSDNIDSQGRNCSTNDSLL
% is set by controls: 0 for no effect and ±100 for the full control effect.

Chain of Gonadotropin-releasing hormone receptor (Homo sapiens) (P30968 whole entry, looked up): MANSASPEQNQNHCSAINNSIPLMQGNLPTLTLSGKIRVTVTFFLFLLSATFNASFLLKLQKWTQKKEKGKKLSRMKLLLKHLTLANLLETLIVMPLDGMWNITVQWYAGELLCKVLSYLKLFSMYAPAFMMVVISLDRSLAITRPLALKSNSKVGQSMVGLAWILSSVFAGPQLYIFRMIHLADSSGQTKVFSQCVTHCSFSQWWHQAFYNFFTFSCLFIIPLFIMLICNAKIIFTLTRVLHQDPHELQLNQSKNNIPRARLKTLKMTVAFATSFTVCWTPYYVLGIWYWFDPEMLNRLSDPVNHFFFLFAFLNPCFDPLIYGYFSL
Chain of 5-hydroxytryptamine receptor 2A (Homo sapiens) (P28223 whole entry, looked up): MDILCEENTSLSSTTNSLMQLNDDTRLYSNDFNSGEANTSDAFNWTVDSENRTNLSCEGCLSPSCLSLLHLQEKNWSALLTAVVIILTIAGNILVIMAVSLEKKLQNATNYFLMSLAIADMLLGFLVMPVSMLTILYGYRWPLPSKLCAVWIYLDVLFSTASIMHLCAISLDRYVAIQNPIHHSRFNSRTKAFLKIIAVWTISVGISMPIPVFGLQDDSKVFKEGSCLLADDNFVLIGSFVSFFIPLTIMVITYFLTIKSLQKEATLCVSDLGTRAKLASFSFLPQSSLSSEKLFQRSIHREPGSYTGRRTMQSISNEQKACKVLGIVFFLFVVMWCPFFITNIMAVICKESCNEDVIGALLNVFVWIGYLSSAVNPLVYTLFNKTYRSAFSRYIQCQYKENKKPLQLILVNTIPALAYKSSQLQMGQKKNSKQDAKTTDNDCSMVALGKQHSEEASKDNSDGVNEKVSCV

Take `CC1=CC[C@@H]2C[C@H]1C2(C)C`: the activity change, negative = cytotoxicity is -0.0198% [at 19 µM] in assay [1], -2.33% [at 13.5 µM] in assay [6], 4.85% [at 13.5 µM] in assay [7] and -11.2% [at 13.5 µM] in assay [8]. In addition, the activity, positive = activation in [2] was -20.3% [at 19 µM]. Also, the activity change in assay [3] was 0.0518% [at 11.8 µM, stronger effect = higher value]. The activation in assay [4] was -0.901% [at 15.8 µM]; in [5] it was -1.47% [at 11.8 µM]; in [10], -0.177% [at 15.9 µM]; in [12] it was -0.0486% [at 15.8 µM]; in [13], 0.0762% [at 19 µM]; in [16], -0.279% [at 19 µM]. The activity, negative = inhibition in assay [9] was 6.44% [at 12.7 µM]; in assay [11], -2.89% [at 12.6 µM]. Besides, the activity change, negative = inhibition in assay [14] was 3.33% [at 18.9 µM]; in [15] it was -16.3% [at 19 µM]; in assay [17], -2.93% [at 18.9 µM].
Take `Nc1ccc(Cl)c(N)c1`: the Potency result in assay [1], in assay [2], in [3], in assay [4], in assay [5] and in assay [6] was “inactive” in each case. Moreover, the Potency entry in assay [7], in assay [8], in [9], in assay [10], in assay [11] and in assay [12] was “inactive” throughout. The Potency entry in assay [13], in assay [14], in assay [15], in assay [18], in assay [16] and in assay [17] was “inactive” in each case.
Regarding `O=[N+]([O-])c1ccc2nc[nH]c2c1`, the Potency entry in assay [1], in [2], in assay [3], in assay [4], in assay [5] and in assay [6] was “inactive” each time. The Potency entry in [7], in [8], in assay [9], in [10], in [11] and in assay [12] was “inactive” throughout. Besides, the Potency result in [13], in [15], in assay [18], in assay [16] and in [17] was “inactive” each time.
With `OCC(CO)(CBr)CBr`, the Potency result in assay [1], in assay [2], in assay [3], in assay [4], in assay [5] and in assay [6] was “inactive” each time. The Potency entry in assay [7], in assay [8], in assay [9], in [10], in [11] and in [12] was “inactive” throughout. The Potency result in [14], in [15], in assay [16] and in [17] was “inactive” throughout.
For `CCCCOCCOCCOC(=O)CCCCC(=O)OCCOCCOCCCC`, the Potency entry in assay [1], in assay [2], in [3], in [4], in [5] and in assay [6] was “inactive” each time. Further, the Potency result in assay [7], in [8], in assay [9], in [10], in [11] and in assay [12] was “inactive” each time. Also, the Potency result in assay [13], in assay [14], in assay [15], in assay [16] and in [17] was “inactive” throughout.
`C=CC(=O)OCC(CO)(COC(=O)C=C)COC(=O)C=C`: the Potency in [1] is 4.87 µM (active) and 12.2 µM (active); in assay [2], 4.87 µM (active) and 6.11 µM (active); in assay [6], 45.9 µM (active) and 9.13 µM (active); in assay [8], 16.3 µM (active) and 10.2 µM (active); in [18], 6.88 µM (active) and 19.3 µM (active). The Potency entry in assay [3], in [4], in assay [5], in assay [9], in assay [10] and in assay [11] was “inactive” in each case. For the same molecule, the Potency entry in [12], in assay [15] and in assay [16] was “inactive” throughout.
